Source: PubChem BioAssay
Shown are actives, neighbours in structure and some others; about 5.7% of the full set was active somewhere.
Giardia kill: Small Molecules that selectively kill Giardia lamblia: qHTS; Giardia lamblia trophozoite viability; 340,000 compounds, 0.15% hits; activity change, % at 7.66 µM, hits read low; in the data active = activity change below about -80%; inconclusive = between about -30% and that limit;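 also: parasites exposed to compound for two days anaerobically before the ATP read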
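ATP-content bioluminescence gauges trophozoite survival. Cells (100/well) receive compound and incubate anaerobically for 48 hrs at 37 deg C; detection reagent follows for 15-30 min at room temperature.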
KB-3-1 tox: qHTS assay for MDR1-selective chemotherapeutics: Primary screen using the parental adenocarcinoma cell KB-3-1; KB-3-1 viability, CellTiter-Glo ATP luminescence, 72 h; Potency, µM (series often up to 46.1 µM), usual class: cytotoxic; 400,000 compounds, 1.4% hits; also: potency is read from the fitted curve at half-maximal effect; nearly all actives have a fitted effect of over 60% in size
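KB-3-1 cells, DMEM (no phenol red) + 10% FBS; compound by pin transfer, 72 h, 37 °C. Readout: CellTiter-Glo luminescence after 10 min. Data normalized, curve-fitted.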
A549 viability: Nrf2 qHTS screen for inhibitors: counterscreen for cytotoxicity | A549 ARE-Fluc cells, CellTiter-Fluor viability, 18-24 h | Potency, µM (doses to about 46 µM), without a hit: top-dose activity change, negative = cytotoxicity, usual class: inhibitors | 390,000 compounds, 0.16% hits | AID 504648, 2011; also: potency is read from the fitted curve at half-maximal effect
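A549 ARE-Fluc cells in 5% FBS OPTI-MEM, 5000 cells/well, rested 2 h then exposed to compounds in concentration-response for 18-24 h at 37 °C. Viability by CellTiter-Fluor fluorescence (Ex 405/Em 525) after 30 min; luciferase luminescence (BugLite, 15 min, RT) read afterwards.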
Nrf2 inh: Nrf2 qHTS screen for inhibitors. A549 ARE-Fluc reporter, luciferase luminescence, 18-24 h. Potency, µM (series often up to 46 µM), without a hit: at the top dose activity change, negative = inhibition, usual class: inhibitors. 360,000 compounds, 2.1% hits. AID 504444, 2011; also: potency is read from the fitted curve at half-maximal effect; nearly all actives have a fitted effect of over 60% in size
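Cells were seeded and rested 2 h, then exposed to compounds for 18-24 h. CellTiter-Fluor was read first as a viability measure. BugLite was added 15 min before the final luminescent read of ARE-luciferase activity in A549 cells.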
PI4K2A block: qHTS for small molecular inhibitors of PI4K2A; Phosphatidylinositol 4-kinase type 2-alpha (Homo sapiens), Q9BTU6; purified PI4K2A, ADP-Glo luminescence, 1 h; active compounds read low; activity change, negative = inhibition, % at 76.9 µM; 420,000 compounds, 0.13% hits; AID 1346378, 2018; in the data active = activity change below about -50%; inconclusive = mostly about -30% to -49%;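 also: -100% = wells without enzyme as full effect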
Target sequence (Q9BTU6 whole entry, looked up): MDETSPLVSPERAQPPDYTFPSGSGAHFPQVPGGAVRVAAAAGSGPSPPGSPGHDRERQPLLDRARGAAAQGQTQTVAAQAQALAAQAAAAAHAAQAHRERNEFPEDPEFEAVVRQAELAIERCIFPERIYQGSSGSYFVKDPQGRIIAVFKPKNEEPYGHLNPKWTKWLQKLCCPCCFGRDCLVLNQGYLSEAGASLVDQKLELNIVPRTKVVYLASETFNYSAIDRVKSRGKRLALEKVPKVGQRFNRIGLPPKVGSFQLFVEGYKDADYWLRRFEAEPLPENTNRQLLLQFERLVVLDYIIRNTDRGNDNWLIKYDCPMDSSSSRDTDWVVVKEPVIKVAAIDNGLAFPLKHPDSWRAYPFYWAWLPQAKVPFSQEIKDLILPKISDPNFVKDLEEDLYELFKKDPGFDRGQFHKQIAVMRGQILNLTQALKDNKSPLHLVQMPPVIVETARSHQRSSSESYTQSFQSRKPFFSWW
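In this quantitative HTS, ADP production by PI4K2A was quantified luminescently after 1 h at ambient temperature; 100 microM adenosine served as plate-quality control.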
KB-V1 MDR tox: qHTS assay for MDR1-selective chemotherapeutics: Primary screen using the drug-selected MDR subline cells KB-V1. KB-V1 MDR cells viability, CellTiter-Glo, 72 h. Potency, µM (top dose mostly 46.1 µM), most hits filed as cytotoxic. 400,000 compounds, 3.4% hits. AID 1347076, 2019; also: potency is read from the fitted curve at half-maximal effect; nearly all actives have a fitted effect of over 60% in size
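Luminescent ATP read-out (CellTiter-Glo, 10 min) measures survival of drug-selected KB-V1 MDR cells after 72 h, 37 degrees C compound exposure. Medium: phenol-red-free DMEM, 10% FBS. Values from fitted concentration-response curves.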
An asterisk follows results filed as active. Unless noted, calls follow the shape of the dose curve; as a rule, active = well fitted curve in the direction sought with a large enough effect; inconclusive = small, poorly fitted or top-dose-only effect, or another doubt; inactive = no such curve, though single readings can be large; an effect the other way counts as inactive or inconclusive. Unless noted, % is scaled to controls: 0 for no effect and ±100 for the full control effect.

`COc1ccc(S(=O)(=O)Nc2cccc(-c3ccc4nncn4n3)c2)cc1` gave Giardia kill 9, KB-3-1 tox 5.8µM*, A549 viability -17%, Nrf2 inh -17%, PI4K2A block 3 and KB-V1 MDR tox inconclusive.
Screening Cn1c(NCc2ccco2)nc2c1c(=O)n(Cc1ccc(Cl)cc1Cl)c(=O)n2C returned Giardia kill 4, KB-3-1 tox inactive, A549 viability -13%, Nrf2 inh 18µM*, PI4K2A block -4 and KB-V1 MDR tox inactive.
For C#CCNC(=O)C[C@H]1C[C@@]2(C(=O)OC)C(=C[C@H](C(C)(C)C)O[C@@H]2C)N(Cc2ccco2)C1=O the results were PI4K2A block -4.
For Cc1ccccc1Nc1nc(Nc2ccccc2C)nc(SC2=NCCS2)n1 the results were Giardia kill 7, KB-3-1 tox inactive, A549 viability -22%, Nrf2 inh 26µM*, PI4K2A block 2 and KB-V1 MDR tox 16µM*.
`Nc1cc(S(=O)(=O)N2CCOCC2)ccc1N1CCCCC1` gave Giardia kill -12, KB-3-1 tox inactive, A549 viability -6%, Nrf2 inh inconclusive, PI4K2A block -11 and KB-V1 MDR tox inactive.
`O=C(NC(=S)NCc1ccc(F)cc1)c1ccccc1` gave Giardia kill 6, KB-3-1 tox inactive, A549 viability inconclusive, Nrf2 inh -12%, PI4K2A block 3 and KB-V1 MDR tox 21µM*.
For COc1ccc(N2CCN(C(CNC(=O)C(=O)NCc3cccnc3)c3ccco3)CC2)cc1 (stereo not given) the results were Giardia kill 8, KB-3-1 tox inactive, A549 viability -2%, Nrf2 inh 7%, PI4K2A block 1 and KB-V1 MDR tox inconclusive.
COc1ccc(-c2cn3cccnc3n2)cc1Br was read as Giardia kill 26, KB-3-1 tox inconclusive, A549 viability 3%, Nrf2 inh inconclusive, PI4K2A block -7 and KB-V1 MDR tox inconclusive.
`COCOCCn1cc(CN2CCS(=O)(=O)N(Cc3ccc(-c4ccc(C)cc4)cc3)C(C)C2=O)nn1` (stereo not given) gave KB-3-1 tox inactive, PI4K2A block -3 and KB-V1 MDR tox inactive.
COc1cc(/C=C/C(=O)c2ccc(NS(=O)(=O)c3ccc(C)cc3)cc2)cc(OC)c1O was read as Giardia kill -5, KB-3-1 tox inconclusive, A549 viability inconclusive, Nrf2 inh 23µM*, PI4K2A block -6 and KB-V1 MDR tox inactive.
Screening Nc1c(C(=O)Nc2ccc3c(c2)OCCO3)nnn1Cc1cccc(Cl)c1 returned Giardia kill inconclusive, KB-3-1 tox 16µM*, A549 viability 0%, Nrf2 inh inconclusive, PI4K2A block 0 and KB-V1 MDR tox inactive.
`CN1C(c2ccccc2)CC2CN(c3ccccc3)C(=O)C21` (stereo not given) gave PI4K2A block 1.
`Cc1ccc2oc(/N=C(\N)NC(=O)C3CC3)nc2c1` gave Giardia kill 8, KB-3-1 tox inconclusive, A549 viability 11%, Nrf2 inh inconclusive, PI4K2A block -5 and KB-V1 MDR tox 5.2µM*.
`CSc1ncc(C(=O)Nc2cc(Cl)ccc2C)c(-c2ccccc2)n1` gave KB-3-1 tox inactive, A549 viability 3%, Nrf2 inh 9%, PI4K2A block 2 and KB-V1 MDR tox inactive.
Screening Cc1cc2cc(C(c3nnnn3Cc3ccccc3)N3CCc4ccccc43)c(=O)[nH]c2cc1C (stereo not given) returned Giardia kill 15, KB-3-1 tox inactive, A549 viability -19%, Nrf2 inh -1%, PI4K2A block 2 and KB-V1 MDR tox 8.2µM*.
Cc1ccccc1OCCCCn1c(CCNC(=O)C(C)(C)C)nc2ccccc21 was read as KB-3-1 tox inactive, A549 viability -25%, Nrf2 inh 23µM*, PI4K2A block 2 and KB-V1 MDR tox inconclusive.
Screening O=C(CSc1nc2c([nH]c3ccccc32)c(=O)n1-c1ccccc1)N1CCc2ccccc21 returned A549 viability -1% and PI4K2A block -1.
For O=C(Nc1nc2ncccn2c1-c1ccc(F)c(F)c1)C1CC1 the results were PI4K2A block 3.
For COc1ccc(C2c3ccc(OCc4ccccc4)cc3Oc3ncn(CCN4CCOCC4)c(=N)c32)cc1OC (stereo not given) the results were A549 viability -7% and Nrf2 inh inconclusive.
For O=C(/C=C/c1ccc(F)cc1)Nc1cccc([S+](=O)([O-])Nc2ccccc2F)c1 the results were KB-3-1 tox inactive and KB-V1 MDR tox inactive.
Cc1oc(-c2ccccc2F)nc1CS(=O)(=O)CC(=O)NC1CCCC1 was read as Giardia kill -17, KB-3-1 tox inactive, A549 viability 0%, Nrf2 inh -7%, PI4K2A block 2 and KB-V1 MDR tox inactive.
`CCn1c(SCC(=O)N2CCN(c3ccc(Cl)cc3)CC2)nc2ccccc2c1=O` gave Giardia kill -6, KB-3-1 tox inactive, A549 viability 1%, Nrf2 inh inconclusive, PI4K2A block 1 and KB-V1 MDR tox 2.6µM*.
Screening Cc1nnc(SCCn2c(N3CC(C)CC(C)C3)nc3c2c(=O)n(C)c(=O)n3C)s1 (stereo not given) returned Giardia kill -11, KB-3-1 tox inactive, A549 viability 3%, Nrf2 inh 3%, PI4K2A block 4 and KB-V1 MDR tox 21µM*.
Screening COCCCn1c(N)c(-c2nc3ccccc3n2C)c2nc3ccccc3nc21 returned Giardia kill -6, KB-3-1 tox inactive, A549 viability -16%, Nrf2 inh 21µM*, PI4K2A block 1 and KB-V1 MDR tox inactive.
Screening O=c1c([N+](=O)[O-])cc(C(F)(F)F)cn1Cc1c(Cl)cccc1Cl returned Giardia kill -91*, KB-3-1 tox inactive, A549 viability -1%, Nrf2 inh -23%, PI4K2A block 0 and KB-V1 MDR tox inactive.
`COC(=O)[C@]12C[C@H](CC(=O)N3CCCC3)C(=O)N(Cc3ccc4c(c3)OCO4)C1=C[C@H](C(C)C)O[C@@H]2C1CC1` gave PI4K2A block -7.
Screening O=C(Nc1cc(=O)c2ccccc2o1)N1CCCCC1 returned Giardia kill -12, KB-3-1 tox inactive, Nrf2 inh inconclusive, PI4K2A block 1 and KB-V1 MDR tox 12µM*.
